GALR2 blocker: GALR2 (human) receptor antagonism; GALR2-expressing cells, antagonist mode; inhibition, % at 4 µM; hit rate 0.39% among 140,000; AID 828; in the data active = inhibition above about 27%;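 also: cells stimulated with galanin 1-16 at roughly its EC80; 0% = agonist challenge control and 100% = basal control without agonist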
Target sequence (O43603 whole entry, looked up): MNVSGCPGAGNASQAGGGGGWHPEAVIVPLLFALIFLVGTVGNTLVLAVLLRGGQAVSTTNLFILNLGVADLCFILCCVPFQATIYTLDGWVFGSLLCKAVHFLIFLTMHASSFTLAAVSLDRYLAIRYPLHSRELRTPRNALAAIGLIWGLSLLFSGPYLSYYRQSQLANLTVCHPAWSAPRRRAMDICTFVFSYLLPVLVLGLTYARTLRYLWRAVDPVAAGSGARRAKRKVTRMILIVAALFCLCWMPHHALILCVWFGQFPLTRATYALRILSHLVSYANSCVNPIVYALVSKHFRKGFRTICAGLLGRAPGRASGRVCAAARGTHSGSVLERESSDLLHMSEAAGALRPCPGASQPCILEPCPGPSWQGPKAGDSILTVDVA
GALR2 ag: activates the human galanin receptor 2; GALR2-expressing cells, agonist activation read-out; hit rate 0.48% among 140,000; O43603; activation, % (test concentration not listed); AID 803; in the data active = activation above about 5%, passing the limit was not always enough;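 also: 0% = vehicle buffer wells and 100% = reference agonist at full effect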
S1P2 ag: agonists of human S1P2 receptor; activation, % at 4.5 µM; AID 729; S1P2-expressing cell line, agonist reporter read-out; hit rate 0.46% among 97,000; O95136; in the data active = activation above about 16%;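 also: 0% = vehicle low control and 100% = maximal reference agonist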
PostGolgi ctrl: inhibits growth of the yeast control strain | hit rate 5% among 98,000 | inhibition, % at 10 µM | efflux-deficient yeast background strain, growth absorbance A615, 16 h
S1P2 antag: S1P2 (human) receptor antagonism | O95136 | cell-based S1P2 antagonist assay, inhibition at 5 uM | inhibition, % at 5 µM | hit rate 0.21% among 97,000 | AID 736; in the data active = inhibition above about 45%;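 also: CRE beta-lactamase reporter cells expressing human S1P2 stimulated with S1P; 0% = agonist at EC80 alone and 100% = agonist plus reference antagonist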
PostGolgi yeast: growth inhibition of a yeast mutant, post-Golgi transport screen; AID 739; hit rate 0.9% among 98,000; post-Golgi transport phenotypic cell assay; inhibition, % at 10 µM;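 also: yeast cells grown in 1536-well plates; yeast grown about 18 h at 30C before absorbance read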
* hit, by the source's call; x = no result shown. This excerpt belongs to a sample that is enriched for hits. Rule as the data show it, unless noted: active = inhibition above about 30%; inactive = the rest.

SMILES	GALR2 blocker	GALR2 ag	S1P2 ag	PostGolgi ctrl	S1P2 antag	PostGolgi yeast
N/N=C(\c1ccccc1)C12CN3CN(CN(C3)C1)C2	2.7	0.3	x	x	x	x
O=C(c1ccc(COc2ccccc2Br)cc1)N1CCCCC1	-11.0	-2.3	-1.5	26.9	-3.7	-5.1
Cc1ccc(-c2nc3cccnc3s2)cc1NS(=O)(=O)c1ccc2c(c1)OCCO2	-1.0	-1.1	-1.4	97.7*	-0.1	85.5*
N#Cc1nc(-c2ccccc2F)oc1NCc1cccc2c1OCO2	-11.1	-1.4	-1.5	34.2*	-0.5	-3.5
CSCCC(NC(=O)c1ccc(Cl)cc1)C(=O)OCC(=O)Nc1cc(Cl)ccc1C#N (configuration not stated)	16.1	-1.5	x	x	x	x
Cc1c(CNC2CCCC2)c(C(=O)O)c(C)n1Cc1ccccc1	-7.3	-1.9	x	x	x	x
CC1(C)NC(=O)N(CCOCCOc2ccc3ccccc3c2Br)C1=O	7.1	-2.5	-1.3	13.6	4.3	-11.2
Oc1ccc(/C=C/c2nc(-c3ccccc3O)n(-c3ccccc3)n2)cc1	18.6	-2.0	0.2	38.0*	3.7	6.6
COc1ccc(Nc2cc(C(=O)NCCCN3CCN(C)CC3)c3ccccc3n2)cc1	4.2	-2.3	-3.5	5.8	12.5	1.9
CC(c1ccc(Cl)cc1)n1c(-c2ccc3ccccc3n2)n[nH]c1=S (configuration not stated)	1.0	-2.0	-5.5	54.6*	-6.1	3.1
CCn1nccc1C(=O)Nc1ccc(Cl)cc1Cl	0.9	-2.6	-0.3	31.7*	-20.5	8.9
Cc1ncsc1CCOC(=O)c1cccnc1	-5.2	-1.5	-0.8	7.3	12.4	-2.1
CS(=O)(=O)Nc1ccc(OCc2ccccc2)cc1	13.6	-1.1	1.9	31.0*	-25.9	2.4
CCC(=O)Nc1cc(C(=O)OCC(=O)c2ccccc2)ccc1C	2.9	-0.5	x	x	x	x
COc1ccc(CN2CC(C(=O)NCCCN3CCCCCC3)CC2=O)cc1 (configuration not stated)	-0.3	-2.0	-1.8	10.1	10.6	-7.6
CCCSc1nc(O)c(C(c2ccc(OC)c(O)c2)c2c(O)nc(SCCC)n(C)c2=O)c(=O)n1C	-9.6	-1.1	x	x	x	x
N#CC(c1cccc(Cl)c1)c1ccc2c(C(F)(F)F)cc(C(F)(F)F)nc2n1 (configuration not stated)	15.1	-1.9	-5.3	101.6*	88.0*	99.4*
CC(/C=C/c1cccs1)=C\C(=O)O	10.4	-1.8	0.1	32.1*	7.9	-8.7
COc1ccccc1CNC(=O)c1ccc(OC(F)F)c(OC)c1	-1.1	-1.1	x	x	x	x
CCCS(=O)(=O)N1CCN(Cc2ccc3c(c2)c2ccccc2n3CC)CC1	3.8	-1.3	x	x	x	x
N#CC1=C(N)c2ccccc2CC12CCCCC2	-12.2	-1.9	-4.4	38.9*	-20.4	1.1
COc1ccc(C(=O)NNC(=O)CN2CCN(c3nc(-c4ccccc4)cs3)CC2)cc1	-17.0	1.0	x	x	x	x
COc1ccc2c(c1)S/C(=C\C(=O)c1ccncc1)N2C	8.2	-2.8	-5.6	85.9*	9.9	51.0*
Cc1ccc(C(C)NC(=O)c2cc(C)oc2C)cc1 (configuration not stated)	-4.4	-3.0	-8.1	32.8*	8.7	1.6
O=C1NC(=O)C2(COC3(CCCC3)OC2)S1	13.7	-0.9	-8.7	35.1*	20.0	3.8
SMILES	GALR2 blocker	GALR2 ag	S1P2 ag	PostGolgi ctrl	S1P2 antag	PostGolgi yeast
O=C(O)c1ccc2c(c1)C(=O)N(CCC1=CCCCC1)C2=O	1.9	-1.0	x	2.0	x	-6.7
Cc1ccc(C2=[N+]([O-])C(C)(C)CC2)cc1	-6.1	-0.1	-5.2	32.5*	6.9	1.9
O=C(N/N=C/c1cccs1)c1cc(-c2ccncc2)nc2ccccc12	20.9	2.6	x	x	x	x
CCn1nccc1C(=O)Nc1cc(Cl)ccc1Cl	2.0	-0.1	-0.1	-1.2	-12.2	6.0
CCC(C)n1ncn(-c2ccc(N3CCN(c4ccc(OC)cc4)CC3)cc2)c1=O (configuration not stated)	-13.1	0.0	x	x	x	x
Cc1ccc2c(c1)-c1cc(C)nn1C(c1sccc1C)N2 (configuration not stated)	0.5	-0.1	0.2	30.2*	5.6	-1.4
COc1ccc(C(NC=O)c2cc(OC)c(OC)cc2Br)cc1OC (configuration not stated)	-2.7	-0.2	x	x	x	x
O/N=C1\CCCC\C1=C/c1ccccc1	4.6	-1.7	x	x	x	x
COCCC(=O)NC12CC3CC(CC(C3)C1)C2	-0.2	-1.3	-4.4	34.6*	-2.3	-6.5
O=C1Cc2ccccc2N1c1ccccc1	20.0	-1.1	x	x	x	x
CC1=C(C(=O)Nc2ccc(C)cc2C)C(c2ccc(C)o2)NC(=O)N1 (configuration not stated)	-7.9	-1.1	0.0	18.2	-3.1	7.3
CCOC(=O)c1c(-c2ccc(OC)cc2)csc1NC(=O)CCN1C(=O)c2ccccc2C1=O	-34.9	1.8	-2.8	8.3	-40.2	5.4
O=C(Nc1ccc(F)cc1)N(CCCN1CCOCC1)Cc1cc2cc3c(cc2[nH]c1=O)OCCO3	-22.5	1.5	-1.8	39.5*	-58.4	1.8
O=C(Cn1cnc2c(cnn2-c2ccccc2)c1=O)OCc1ccccc1	4.9	-5.0	-8.6	-1.4	-3.1	-3.5
O=S(=O)(CCSc1nc2ccccc2o1)c1nc2ccccc2s1	11.3	-1.1	-3.5	60.9*	-5.5	3.5
Cc1c(C(=O)OC2CCCCC2)sc2nc[nH]c(=O)c12	-0.7	-0.2	-2.9	59.3*	-12.4	2.7
COc1ccc(C2=NN3C(C2)c2ccccc2OC32C(=O)N(C)c3ccccc32)cc1 (configuration not stated)	13.9	-2.2	-4.7	30.1*	-14.7	4.4
CC(C)c1ccc(C(=O)NNC(=O)C2CC=CCC2C(=O)O)cc1 (configuration not stated)	9.7	-1.7	x	x	x	x
C=CCn1c(SCc2nc(N)nc(N(C)C)n2)nnc1-c1cccnc1	-11.2	-2.2	4.2	33.1*	4.7	-2.6
O=C1CC(N2CCN(c3ccc(Cl)c(Cl)c3)CC2)C(=O)N1 (configuration not stated)	11.3	-2.0	-7.1	-4.6	19.5	52.3*
Oc1ccccc1N=Cc1sc2ccccc2c1Cl	10.3	-0.9	x	x	x	x
Cc1ccc(S(=O)(=O)c2c(C)nn(C(C)(C)C)c2OC(=O)c2ccc(Br)o2)cc1	-11.1	-0.7	-5.3	17.3	14.1	49.6*
Cn1c(=O)[nH]c(=O)c2c1nc(Sc1nc3ccccc3s1)n2Cc1ccccc1	8.9	-1.7	-3.4	41.1*	-3.9	3.0
O=C(CNC(=O)c1ccc(S(=O)(=O)N2CCCC2)cc1)N/N=C/c1ccc(Cl)cc1Cl	-2.4	-1.2	x	x	x	x

Assay outcomes: PubChem, several laboratories
